# Screening data (PubChem)
# AGP1 TOR yeast: modulators of AGP1-GFP expression in yeast TOR pathway, primary screen, cell-based, multiplex flow cytometry, S. cerevisiae, MLPCN library; 3 h; GFP as percent of DMSO wells; GFP response vs DMSO, % at 10 µM; 0.02% of 320,000 active;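 active = GFP response relative to DMSO above a set limit, near screen average plus 3 SD, cut at about 150% in these data; inconclusive = fewer than 70 cells counted for the yeast strain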;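 also: median GFP channel fluorescence of the gated AGP1 strain per well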
# MEP2 TOR yeast: modulators of MEP2-GFP levels in yeast, primary screen, S. cerevisiae, multiplex flow cytometry, MLPCN library; S. cerevisiae MEP2-GFP strain, 3 h; 100% = DMSO control level; GFP response vs DMSO, % at 10 µM; 0.51% of 330,000 active; AID 2016, 2009;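 active = GFP response versus DMSO above a set limit, roughly screen mean plus 3 SD, cut at about 180% in these data; inconclusive = fewer than 70 cells counted for a yeast strain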;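 also: median GFP fluorescence of the barcode-gated MEP2-GFP cells per well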
# RPL19A-GFP yeast: RPL19A-GFP expression modulators in yeast, primary screen, cell-based, S. cerevisiae, multiplex flow cytometry, MLPCN; S. cerevisiae RPL19A-GFP strain, 3 h; hits give low values; percent response vs DMSO, % at 10 µM; 0.3% of 330,000 active;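 active = percent response vs DMSO below 50%; inconclusive = fewer than 70 events counted for the yeast strain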;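 also: median channel GFP fluorescence of the barcoded RPL19A-GFP strain; ratio of sample median GFP to plate DMSO average so 100% = DMSO; lower means less RPL19A-GFP as with rapamycin TOR inhibition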
# Pemphigus Ab inh: inhibitors of pemphigus antibody binding to DSG3, primary screen, biochemical, bead-based, flow cytometry, scFv-GFP. Desmoglein-3 (Homo sapiens), P32926. DSG3-coupled beads, scFv-anti-DSG3-GFP binding; hits give low values. binding (percent of control), % at 10 µM. 0.48% of 310,000 active;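 active = binding more than 3 SD below its plate's average and above zero; inconclusive = below that plate limit but binding exactly zero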;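 also: hits lower antibody fragment binding to DSG3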
# Target sequence (P32926 whole entry, looked up, the tested form may be a part): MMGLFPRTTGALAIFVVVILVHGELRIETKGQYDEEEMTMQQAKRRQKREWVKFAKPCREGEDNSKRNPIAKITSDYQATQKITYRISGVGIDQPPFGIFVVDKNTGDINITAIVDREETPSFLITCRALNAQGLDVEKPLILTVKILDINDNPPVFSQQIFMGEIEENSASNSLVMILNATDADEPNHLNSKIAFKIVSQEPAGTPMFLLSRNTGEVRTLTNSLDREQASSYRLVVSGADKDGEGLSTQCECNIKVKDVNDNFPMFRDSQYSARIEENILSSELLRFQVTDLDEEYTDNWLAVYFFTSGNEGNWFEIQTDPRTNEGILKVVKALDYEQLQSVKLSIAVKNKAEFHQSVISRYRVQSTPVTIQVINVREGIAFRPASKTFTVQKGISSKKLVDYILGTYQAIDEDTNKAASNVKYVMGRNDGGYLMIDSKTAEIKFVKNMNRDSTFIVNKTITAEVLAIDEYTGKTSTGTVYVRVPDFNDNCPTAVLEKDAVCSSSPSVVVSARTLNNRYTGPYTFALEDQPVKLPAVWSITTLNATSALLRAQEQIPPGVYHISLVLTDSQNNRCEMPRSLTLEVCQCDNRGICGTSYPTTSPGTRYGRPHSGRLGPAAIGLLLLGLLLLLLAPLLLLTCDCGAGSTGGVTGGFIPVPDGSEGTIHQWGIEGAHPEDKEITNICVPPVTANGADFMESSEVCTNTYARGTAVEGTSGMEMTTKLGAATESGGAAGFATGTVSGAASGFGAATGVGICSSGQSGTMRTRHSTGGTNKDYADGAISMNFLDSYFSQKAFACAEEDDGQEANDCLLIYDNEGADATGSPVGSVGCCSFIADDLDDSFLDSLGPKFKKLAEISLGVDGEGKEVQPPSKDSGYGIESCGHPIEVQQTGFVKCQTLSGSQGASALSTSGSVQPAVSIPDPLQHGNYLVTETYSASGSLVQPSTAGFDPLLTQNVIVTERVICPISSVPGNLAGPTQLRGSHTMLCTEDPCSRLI
# CIT2 TOR yeast: modulators of CIT2-GFP expression in yeast, primary screen, S. cerevisiae, GFP fusion, multiplex flow cytometry, MLPCN library; S. cerevisiae CIT2-GFP strain, 3 h; 100 means same as DMSO wells; GFP response vs DMSO, % at 10 µM; 0.065% of 320,000 active;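 active = GFP response relative to DMSO above a set limit, near the screen mean plus 3 SD, cut at about 150% in these data; inconclusive = Fewer than 70 cells measured for a yeast strain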;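 also: ratio of well median GFP fluorescence to mean of DMSO wells on the plate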
# LAP4 TOR yeast: modulators of LAP4-GFP expression in yeast, primary screen, S. cerevisiae, multiplex flow cytometry, MLPCN library; 0.34% of 320,000 active; 3 h; median GFP as percent of DMSO wells; GFP response vs DMSO, % at 10 µM;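 active = GFP response vs DMSO above a set limit, about the screen mean plus 3 SD, cut at about 150% in these data; inconclusive = under 70 cell events counted for the yeast strain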
# * hit, by the source's call; ? = inconclusive; . = no result given; + = active, no number; [ ] = another dose, or the depositor's remark. Sampled rows, rich in hits. Any-hit rate of the full collection: about 1.2%.
SMILES,AGP1 TOR yeast,MEP2 TOR yeast,RPL19A-GFP yeast,Pemphigus Ab inh,CIT2 TOR yeast,LAP4 TOR yeast
N#CC(C#N)=C1C=C2C=C(N3CCCCC3)CCC2CC1 (configuration not stated),190.0*[may fluoresce green],896.0*[may fluoresce green],216.7,.,630.7*[may fluoresce green],712.1*[may fluoresce green]
c1ccc(-c2nnnn2-c2ccccc2)cc1,101.3,106.7,105.2,108.0,104.3,90.8
CSc1nc(SCC(=O)O)c2sc3nc(-c4ccccc4)c4c(c3c2n1)CCC4,.,.,.,65.8*,.,.
O=[N+]([O-])c1ccc(O)c(CN2CCCCCC2)c1,100.1,107.4,103.5,103.9,106.4,96.8
COc1cc(CC(=O)N2CCN(S(=O)(=O)c3ccc(C(C)C)cc3)CC2)cc(OC)c1OC,.,.,.,96.2,.,.
O=C(N/N=C1/C(=O)c2cccc3cccc1c23)c1ccc(Cl)cc1,89.4,103.2,94.0,61.5*,83.7,96.1
COc1cc(NC(=O)C2CC(c3ccc(Cl)cc3)=NO2)cc(OC)c1OC (configuration not stated),101.9,102.4,98.3,63.0*,100.9,99.5
Cc1ccc(Cl)cc1N1CCN(C(=O)Cc2c(C(=O)O)[nH]c3ccc(Cl)cc23)CC1,108.1,111.9,101.7,22.9*,98.3,111.2
CCOc1ccc(S(=O)(=O)N2CCCCC2)cc1NC(=O)CCNC(=O)c1ccco1,.,.,.,99.4,.,.
Cc1ccsc1C(=O)NCCC(c1ccccc1)c1ccccc1,105.2,115.2,111.5,109.0,105.3,99.0
Cc1cccn2c(=O)c3cc(C(=O)NC(C)c4ccccc4)c(=N)n(CCCn4ccnc4)c3nc12 (configuration not stated),18.2,269.8*[may fluoresce violet],64.9,100.4,?,97.2
CC1CCCN(S(=O)(=O)c2ccc(Cl)s2)C1 (configuration not stated),21.9,315.8*[may fluoresce violet],53.9,132.7,?,84.0
Cc1ccccc1NC(=O)COC(=O)c1cc(=O)c2ccccc2o1,103.1,151.2,115.2,.,159.4*,116.7
CCOC(=O)C1=C(CN2CCN(C(=O)c3ccco3)CC2)NC(=O)NC1c1ccc(F)cc1 (configuration not stated),107.7,99.2,98.9,102.2,108.1,104.5
CNc1nc(Nc2ccc(Br)cc2)nc(N)c1[N+](=O)[O-],100.8,106.4,106.9,51.0*,105.7,99.1
O=C1NC(=O)C2(CCCCCCC2)N1,.,.,.,112.3,.,.
Cc1ccccc1OCc1nnc(SC(C)C(=O)O)n1-c1ccccc1 (configuration not stated),.,.,.,98.9,.,.
O=S(=O)(O)c1cc(O)c2ccc(Nc3ccccc3)cc2c1,.,.,.,44.4*,.,.
COc1ccc(NC(=O)c2ccc(NC(=O)CN3CCN(c4ccccc4)CC3)cc2)cc1,89.1,86.0,92.2,5.2*,88.0,84.8
CC(NC(=O)c1ccc([N+](=O)[O-])o1)C12CC3CC(CC(C3)C1)C2 (configuration not stated),?,?,16.1*[may fluoresce violet],92.0,?,40.4
COc1ccc(C(=O)Nc2c(O)ccc3ccccc23)cc1OC,?,489.1*[may fluoresce violet],43.4*[may fluoresce violet],.,?,104.6
C=CCSc1nc(N)c(C#N)c(-c2ccccc2)c1C#N,87.7,96.1,90.4,81.5*,75.2,82.6
O=C(c1ccccc1)c1ccc(OCC(O)CNCc2cccc(Cl)c2)cc1 (configuration not stated),94.6,97.7,102.0,101.1,93.5,94.2
CCCCCCc1nc(C(N)=O)c2[nH]c(=O)n(-c3ccccc3F)c2n1,98.3,111.2,97.5,62.4*,99.5,103.5
CCOc1ccc(N2CC(C(=O)Nc3ccc(S(=O)(=O)N4CCOCC4)cc3)CC2=O)cc1 (configuration not stated),25.7,185.8*[may fluoresce violet],64.4,106.1,?,95.9
SMILES,AGP1 TOR yeast,MEP2 TOR yeast,RPL19A-GFP yeast,Pemphigus Ab inh,CIT2 TOR yeast,LAP4 TOR yeast
CSc1ncccc1C(=O)OCC(=O)NC1CC1,.,.,.,96.2,.,.
CCOc1ccc(Cn2nnc(C(=O)Nc3cc(OC)cc(OC)c3)c2N)cc1,104.2,108.2,104.0,107.1,111.9,103.8
O=C(O)CCC(NC(=O)c1cncc(O)c1)C(=O)O (configuration not stated),98.5,99.1,101.9,100.9,101.6,105.1
O=C(Nc1ccc(S(=O)(=O)N2CCOCC2)cc1)c1ccc([N+](=O)[O-])cc1Cl,108.1,307.3*,106.9,97.2,101.3,118.3
CC(C)c1ccc2c(c1)C1(NN=C(c3ccccc3)S1)C(=O)N2 (configuration not stated),95.6,109.3,93.8,90.4,115.1,171.4*
COc1ccccc1C1CCN(Cc2cccc3ccccc23)CC1,102.4,102.6,106.5,108.8,105.3,99.4
Cc1ccc(C2(C)NC(=O)N(CC(=O)Nc3ccc4c(c3)OCO4)C2=O)cc1 (configuration not stated),97.7,95.3,94.5,.,92.3,95.4
COc1ccc(F)cc1S(=O)(=O)NCC(c1ccco1)N1CCc2ccccc2C1 (configuration not stated),107.3,98.3,100.1,95.5,103.1,109.1
CCOC(=O)c1cc(S(=O)(=O)N2CCN(C(=O)OCC)CC2)cn1C,26.7,200.1*,94.8,110.5,95.0,85.8
COc1ccccc1CN1CCCC(CNC(=O)c2cccc3ccccc23)C1 (configuration not stated),109.3,122.7,106.4,117.9,114.3,105.2
CCn1cc(C(=O)NN)c(=O)c2cc(F)c(N3CCOCC3)cc21,97.8,114.1,104.1,115.7,100.1,106.4
CCc1c(C)nc(N)c(C#N)c1-c1ccccc1,97.8,98.3,93.3,74.8,99.5,100.7
O=C(c1ccc(S(=O)(=O)Nc2ccccc2)cc1)N1CCOCC1,98.4,101.6,99.8,.,94.6,96.2
CCOC(=O)/C=C1\CN(C(C)c2ccccc2)S(=O)(=O)c2ccccc21 (configuration not stated),83.5,97.9,96.4,108.4,72.0,131.5
Oc1ccccc1C=NN=CC=Cc1ccccc1,.,.,.,92.1,.,.
COC(=O)c1ccc(COc2ccc(/C=N/Nc3nc(C)cc(=O)[nH]3)cc2)cc1,100.9,98.9,99.6,94.9,103.9,106.5
CCSC1(SCC)N=C(N)C2(C#N)C(c3ccccc3)NC3=C(CCC3)C12C#N (configuration not stated),19.9,277.4*[may fluoresce violet],42.1*[may fluoresce violet],94.0,?,96.6
COc1ccccc1/C=C/C(=O)OCCN1CCOCC1,98.3,103.4,101.7,98.9,98.4,98.2
Oc1ccccc1C1Nc2cccc3cccc(c23)N1,98.9,97.0,96.9,97.2,91.0,98.3
